Measurements: PubChem BioAssay (Tox21)
Inconclusive results are not listed. Activity calls are given as the source filed them. The call rests on the fitted dose curve; in most records, active means well fitted activation curve with a large enough effect in the signal ratio in the repeat runs (not every such curve was filed as active); inconclusive means weak or mixed curves; inactive means flat fitted curve, though single readings scatter; the % refers to the signal ratio.

Assay: p53 small molecule agonists, cell-based qHTS assay (AID 1963582)
Conditions: HCT-116 p53RE-bla reporter, beta-lactamase FRET ratio, 16 h; series mostly up to 66 µM; activation: at the top concentration
Summary of the method: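 Measured: fluorescence from cleaved LiveBLAzer substrate. System: p53RE-bla cells, 16 h compound treatment at 37 C, 2 h substrate step at room temperature.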
On the % scale 0 is the no-effect control and ±100 the full control effect; potency means the concentration at half of the fitted maximal effect.

Row | Compound | Potency | activation
1 | O=C(OC[C@H]1O[C@@H](OC(=O)c2cc(O)c(O)c(OC(=O)c3cc(O)c(O)c(O)c3)c2)[C@H](OC(=O)c2cc(O)c(O)c(OC(=O)c3cc(O)c(O)c(O)c3)c2)[C@@H](OC(=O)c2cc(O)c(O)c(OC(=O)c3cc(O)c(O)c(O)c3)c2)[C@@H]1OC(=O)c1cc(O)c(O)c(OC(=O)c2cc(O)c(O)c(O)c2)c1)c1cc(O)c(O)c(OC(=O)c2cc(O)c(O)c(O)c2)c1 | 11 µM (active) | –
2 | COC(=O)CC(C)CCC=C(C)C (stereo unspecified) | – | -2.39% (inactive)
3 | CC(C)n1nc(-c2cc3cc(O)ccc3[nH]2)c2c(N)ncnc21 | – | -4.22% [at 30.3 µM] (inactive)
4 | CNCc1ccc(NC(=O)c2c[nH]c3c2C(=O)CCC3)cc1 | – | -1.49% (inactive)
5 | CCOC(=O)COc1ccc2c(C)c(CCN(CC)CC)c(=O)oc2c1Cl | – | -0.95% [at 30.3 µM] (inactive)
6 | Cc1cccc(C)c1NC(=O)CN1CCN(CCCC(c2ccc(F)cc2)c2ccc(F)cc2)CC1 | – | -0.481% [at 30.3 µM] (inactive)
7 | COc1ccccc1N1CCN(CC(O)COc2cccc3ccccc23)CC1 (stereo unspecified) | – | -2.89% [at 30.3 µM] (inactive)
8 | CC(CN)CC(C)(C)CCN (stereo unspecified) | – | 0.274% [at 172 µM] (inactive)
9 | Cc1cc(NC(=O)C(=O)O)cc(C)c1Oc1ccc(O)c2c1CCC2 | – | 2.89% (inactive)
10 | OCCCS | – | 2.54% (inactive)
11 | Cc1cc(=O)oc2cc(N(C)C)ccc12 | 32.4 µM (active) | –
12 | CCCCCOc1ccccc1/C(=C\SC)n1ccnc1 | – | 11.9% [at 30.3 µM] (inactive)
13 | CCCCNCCCC | – | -1.59% (inactive)
14 | O=C(c1ccc(F)cc1)C1CCN(CCn2c(=S)[nH]c3ccccc3c2=O)CC1 | – | -4.39% [at 30.3 µM] (inactive)
15 | CCC(C)(C)c1ccc(CC(C)CN2C[C@@H](C)O[C@@H](C)C2)cc1 (stereo partly specified) | – | -7.69% [at 30.3 µM] (inactive)
16 | CCCCCCCCCCCCCCCCCCCl | – | -3.59% [at 5.99 µM] (inactive)
